Here are results for 40 compounds from the supplement of paper PMC12339681.

Counter-ions that a name gives are not always drawn.

The test relates to PBMC-derived induced microglia-like cells (piMGLC). Nature of the test: synaptosome phagocytic index relative to DMSO control (fraction of DMSO); higher = more phagocytosis. The following applies: concentration: 10 uM (2 uM for compounds listed in Table S2); pretreatment time: 24 h; assay time: 3 h. As for the experimental part:
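PBMC-derived induced microglia-like cells (piMGLCs) in 96-well plates were pretreated for 24 h with CNS-penetrant library compounds (MedChemExpress HY-L028), mostly at 10 uM; Table S2 lists 9 compounds at 2 uM. pHrodo-Red-labelled human iPSC-neuron synaptosomes (3 ug/well) were then added for 3 h, and cells were fixed and imaged by confocal microscopy. Phagocytic index (synaptosome area / cell count, CellProfiler) is a mean over 3 replicate wells on different plates, normalized to the DMSO control. Compounds leaving <10% of DMSO cell count were marked toxic and given no value.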
Regarding `CCCCCOC(=O)Nc1nc(=O)n([C@@H]2O[C@H](C)[C@@H](O)[C@H]2O)cc1F` [Capecitabine], the synaptosome phagocytic index came to 0.837. Consider `COc1cc2c(N3CCN(C(=O)Nc4ccc(OC(C)C)cc4)CC3)ncnc2cc1OCCCN1CCCCC1` [Tandutinib_(hydrochloride)], for which the synaptosome phagocytic index was found to be 0.778. For the compound `O=C(O)[C@H]1CSC(c2nc3cc4c(cc3s2)NCC4)=N1`, the synaptosome phagocytic index stood at 0.923.

`CN(C)C(=O)c1cc2cnc(Nc3ccc(N4CCNCC4)cn3)nc2n1C1CCCC1` [Ribociclib_hydrochloride]: the synaptosome phagocytic index was 0.332. To `CC(=O)OCC[N+](C)(C)C` [Acetylcholine_(chloride)] belongs 0.587; to `Cc1cnc(-c2cc(N3CCN(C(=O)CCS(C)(=O)=O)CC3)ncc2Cl)c(C)c1`, 0.665. Regarding `CC#Cc1cncc(-c2ccc3c(c2)[C@@]2(N=C(C)C(N)=N2)[C@]2(CC[C@H](OC)CC2)C3)c1` [Lanabecestat], the synaptosome phagocytic index is 1.03. Turning to `CCc1nc(N)nc(N)c1-c1ccc(Cl)cc1` [Pyrimethamine], the synaptosome phagocytic index is 1.01. `Clc1ccc(COC(Cn2ccnc2)c2ccc(Cl)cc2Cl)c(Cl)c1` (stereo not given) [Miconazole_(nitrate)]: the synaptosome phagocytic index was determined as 1.09.

As to `CN1[C@@H]2CC[C@H]1C[C@@H](OC(c1ccccc1)c1ccccc1)C2` [Benztropine_(mesylate)], the synaptosome phagocytic index turned out to be 0.833. To `COC[C@@H](c1ccc(C(F)(F)F)cc1)N1CCN(C2(C)CCN(C(=O)c3c(C)ncnc3C)CC2)C[C@@H]1C` [Vicriviroc_(maleate)] belongs 0.947. Consider `O=c1n(CCCN2CCN(c3cccc(Cl)c3)CC2)nc2ccccn12` [Trazodone_(hydrochloride)], for which the synaptosome phagocytic index stood at 1.39. In the case of `CC(=O)OCC(=O)[C@@]1(O)CC[C@H]2[C@@H]3CCC4=CC(=O)C=C[C@]4(C)[C@H]3[C@@H](O)C[C@@]21C` [Prednisolone_acetate], the synaptosome phagocytic index stood at 0.605. In the case of `Nc1cc(C(F)(F)F)c(-c2nc(N3CCOCC3)nc(N3CCOCC3)n2)cn1` [Bimiralisib], the synaptosome phagocytic index came out at 0.518. For the compound `CS(=O)(=O)c1ccc(C(=O)Nc2ccc(Cl)c(-c3ccccn3)c2)c(Cl)c1` [Vismodegib], the synaptosome phagocytic index was found to be 0.948. To `C=CC(N)CCC(=O)O` (stereo not given) [Vigabatrin] belongs 0.918; to `O=C(O)CCCc1ccccc1` [Sodium_4-phenylbutyrate], 0.996; to `COc1nccc(-c2c(-c3ccc(F)cc3)ncn2C2CCC(O)CC2)n1` (stereo not given), 0.995. In the case of `OCCOCCN1CCN(C2=Nc3ccccc3Sc3ccccc32)CC1` [Quetiapine] it was 0.906; in that of `COC1(c2sc3c(N4CCOCC4)nc(-c4cnc(N)nc4)nc3c2C)COC1`, 0.384. In the case of `CC12CC3CC(C)(C1)CC(N)(C3)C2` [Memantine_(hydrochloride)] it was 0.724; in that of `CC1=NN(c2ccccc2)C(=O)C1` [Edaravone], 0.555; in that of `CNS(=O)(=O)CCc1ccc2[nH]cc(C3CCN(C)CC3)c2c1` [Naratriptan_(hydrochloride)], 1.3. Turning to `Nc1cccc2c1CN(C1CCC(=O)NC1=O)C2=O` (stereo not given) [Lenalidomide], the synaptosome phagocytic index came out at 1.11. Consider `C=C[C@H]1CN2CC[C@H]1C[C@@H]2[C@@H](O)c1ccnc2ccc(OC)cc12` [Quinidine], for which the synaptosome phagocytic index amounted to 0.962. To `O=C(c1ccccc1)c1ccc2n1CCC2C(=O)O` (stereo not given) [Ketorolac_(tromethamine_salt)] belongs 0.874; to `CCCCC1C(=O)N(c2ccccc2)N(c2ccccc2)C1=O` [Phenylbutazone], 0.797.

For `CC[C@@]12C=C(C(=O)O)n3c4c(c5ccccc53)CCN(CCC1)[C@H]42` [Apovincaminic_acid_(hydrochloride_salt)], the synaptosome phagocytic index was 0.745. For `COc1ccc2c(c1)c(CC(=O)O)c(C)n2C(=O)c1ccc(Cl)cc1` [Indomethacin], the synaptosome phagocytic index amounted to 1.22. Turning to `COc1ncc(F)cc1CNc1ccc(Cc2c[nH]c3ncc(C)cc23)c(F)n1`, the synaptosome phagocytic index worked out at 0.951. In the case of `O=C(O)Cc1ccccc1Nc1c(Cl)cccc1Cl` [Diclofenac] it was 1.01.

For `CC1(C)O[C@@H]2[C@@H](CO[C@@]3(COS(N)(=O)=O)OC(C)(C)O[C@@H]23)O1` [Topiramate], the synaptosome phagocytic index was 1.08. For `Nc1cc(C(F)(F)F)c(-c2cc(N3CCOCC3)nc(N3CCOCC3)n2)cn1` [Buparlisib], the synaptosome phagocytic index was determined as 1.13. To `CN1C(C(=O)Nc2ccccn2)=C(O)c2ccccc2S1(=O)=O` [Piroxicam] belongs 0.661; to `CCc1cc2c(cc1N1CCC(N3CCOCC3)CC1)C(C)(C)c1[nH]c3cc(C#N)ccc3c1C2=O` [Alectinib_(Hydrochloride)], 0.192. As for `C#CCN[C@@H]1CCc2ccccc21` [Rasagiline_(mesylate)], the synaptosome phagocytic index came out at 0.965. In the case of `C[C@H](C(=O)O)c1cccc(C(=O)c2ccccc2)c1` [S-(+)-Ketoprofen], the synaptosome phagocytic index was found to be 0.724. On to `NC(=O)[C@H](Cc1c[nH]c2ccccc12)NC(=O)CNC(=O)[C@H](CCCN=C(N)N)NC(=O)[C@@H]1C[C@@H](O)CN1C(=O)[C@@H](N)Cc1ccc(F)cc1` [Nemifitide_(diTFA)], for which the synaptosome phagocytic index is 0.903.

With `CNCCC=C1c2ccccc2CCc2ccccc21` [Nortriptyline_(hydrochloride)], the synaptosome phagocytic index came out at 0.487. As for `CCCCNc1ncc2c(-c3ccc(CN4CCN(C)CC4)cc3)cn([C@H]3CC[C@H](O)CC3)c2n1`, the synaptosome phagocytic index amounted to 0.246.
